Seven compounds from PubChem BioAssay (Tox21) can be followed below.

A short description of experiment [1]: Nuclear factor erythroid 2-related factor 2/antioxidant responsive element (Nrf2/ARE) small molecule agonists: qHTS cell viability counter screen in human keratinocytes (AID 1919968; active means well fitted cell-killing curve with a large enough effect in the repeat runs; further: nearly all actives have a fitted effect of over 55% in size). In short, it runs like this:
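HaCaT ARE reporter line, 1,500 cells/well; 5 h settle, 37 C/5% CO2; cpd in DMSO pinned; 23 h exposure; CellTiter-Fluor, 1 h; fluorescence.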
On the technique in general: In qHTS, concentration-response curves come from the screen itself.

The nature of experiment [2]: Nuclear factor erythroid 2-related factor 2/antioxidant responsive element (Nrf2/ARE) small molecule agonists: luciferase reporter gene qHTS assay in human keratinocytes (AID 1919969). Further: nearly all actives have a fitted effect of over 35% in size. Further: potency means the concentration at half of the fitted maximal effect. A general note: Reporter assays use an easily measured gene product as a stand-in for the process of interest.
Experiment [3] deals with Gonadotropin-releasing hormone receptor (Homo sapiens) (UniProt P30968). Put plainly: Human gonadotropin-releasing hormone receptor (GnRHR) small molecule agonists, calcium flux assay in GnRHR-HEK293 cells (AID 1920063). Further: nearly all actives have a fitted effect of over 35% in size. The essentials: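 GnRHR-HEK293, 1500 cells/well, 18 h 37 C/5% CO2; Ca dye 1 h 37 C; cpd pinned (DMSO), agonist mode; kinetic FL 480/540, 3 min, 1 s reads; 15 conc, n=3.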
A general note: Calcium assays in cells follow changes in intracellular calcium, usually with a dye or a luminescent sensor.

Experiment [4] can be described thus: G protein-coupled receptor (GPCR) small molecule agonists, calcium flux assay: HEK293 wild type cell line counter screen (AID 1920065). The essentials: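 Kinetic fluorescence at Ex/Em 480/540, recorded every second over 3 min, served as the read-out after compound addition. Each compound was tested at 15 concentrations in triplicate on cells pre-loaded with calcium dye for 1 h.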

Experiment [5] can be described thus: p53 small molecule agonists, cell-based qHTS assay with human liver microsomes (AID 1963577).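 Further: p53 response element beta-lactamase reporter cells with liver microsomes plus NADPH.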 The essentials: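 Reporter activation was measured by LiveBLAzer fluorescence intensity in p53RE-bla cells, which had been exposed to compounds for 16 h at 37 C alongside 0.5 mg/mL human liver microsomes and 0.5 mg/mL NADPH (final concentrations).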
A short description of experiment [6]: p53 small molecule agonists, cell-based qHTS assay with rat liver microsomes (AID 1963578). The essentials: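 Compound in DMSO added to p53RE-bla cells 5 h post-plating; rat microsomes/NADPH 0.5 mg/mL final; 16 h, 37 C; LiveBLAzer 2 h RT.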
The nature of experiment [7]: p53 small molecule agonists, cell-based qHTS assay with human liver microsomes: qHTS cell viability counter screen (AID 1963579). Further: nearly all actives have a fitted effect of over 45% in size. In short, it runs like this:
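HLM-supplemented (0.5 mg/mL final) and NADPH-supplemented (0.5 mg/mL final) p53RE-bla cultures, 4,000 cells per well, were dosed with compounds in DMSO for 16 h at 37 C; luminescent ATP detection (CellTiter-Glo, 30 min, room temperature) quantified surviving cells.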

The nature of experiment [8]: p53 small molecule agonists, cell-based qHTS assay with rat liver microsomes: qHTS cell viability counter screen (AID 1963580). Further: nearly all actives have a fitted effect of over 45% in size. The essentials: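 p53RE-bla HCT-116 cells were exposed 16 h at 37 C to compounds with rat liver microsomes (0.5 mg/mL) and NADPH (0.5 mg/mL). Viability was measured in the same wells as ATP content by CellTiter-Glo luminescence.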
Experiment [9] can be described thus: p53 small molecule agonists, cell-based qHTS assay: qHTS cell viability counter screen (AID 1963581). Further: nearly all actives have a fitted effect of over 45% in size. In short, it runs like this:
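HCT-116 p53RE-bla cells, 4,000/well, plated 5 h before compound pin transfer; 16 h at 37 C; bla substrate 2 h RT; then CellTiter-Glo, 30 min RT, luminescence.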

Experiment [10] can be described thus: p53 small molecule agonists, cell-based qHTS assay (AID 1963582; active means well fitted activation curve with a large enough effect in the signal ratio in the repeat runs, not every such curve was filed as active; the % refers to the signal ratio). In short, it runs like this:
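Reporter line: p53RE-bla. Pre-incubation 5 h, 37 C, 5% CO2; compound (DMSO, pin tool) 16 h, 37 C; B/G FRET substrate 2 h RT; fluorescence intensity read.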

For experiment [11], the target named is 5-hydroxytryptamine receptor 2A (Homo sapiens) (UniProt P28223). Put plainly: 5-hydroxytryptamine receptor 2A (HTR2A) small molecule antagonists, cell-based qHTS assay (AID 1963586). Further: nearly all actives have a fitted effect of over 45% in size. In short, it runs like this: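 Antagonist-mode intracellular calcium assay: DOI (4 nM) added after 5 min compound pre-incubation at room temperature to dye-loaded HTR2A-CHO cells. Fluorescence followed for 3 min, sampled every second.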

Experiment [12] shares this target. Briefly: 5-hydroxytryptamine receptor 2A (HTR2A) small molecule agonists, cell-based qHTS assay (AID 1963587). Further: nearly all actives have a fitted effect of over 30% in size. The essentials:
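CHO cells stably expressing human HTR2A, plated 18 h, loaded with calcium dye 1 h at 37 C. Agonist mode: compounds added and intracellular calcium fluorescence recorded kinetically for 2 min at 1 sec intervals.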

In experiment [13] the target is Muscarinic acetylcholine receptor M1 (Homo sapiens) (UniProt P11229). Put plainly: Cholinergic receptor muscarinic 1 (CHRM1) small molecule antagonists, cell-based qHTS assay (AID 1963588). Further: nearly all actives have a fitted effect of over 40% in size. In short, it runs like this: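 CHRM1-CHO calcium-flux assay, antagonist mode. Cells were seeded 18 h, dye-loaded 1 h at 37 C and given compound for 5 min at RT, then acetylcholine was added at 50nM. FDSS fluorescence was read 3 min; 15 concentrations, three runs.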

For experiment [14] the target is unchanged. Put plainly: Cholinergic receptor muscarinic 1 (CHRM1) small molecule agonists, cell-based qHTS assay (AID 1963589). Further: nearly all actives have a fitted effect of over 35% in size. In short, it runs like this:
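Human M1 in stable CHO line; 18 h plating, 1 h dye load 37 C; cpd added (agonist mode); Ca2+ fluorescence kinetic read, 1 s intervals; 15 conc, 3 runs.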

Experiment [15] in a line: cAMP Responsive Elements (CRE) small molecule agonists, cell-based qHTS assay (AID 1963590). The essentials: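 HEK 293T CRE-bla, 2,000 cells/well, 18 h preincubation 37 C/5% CO2; cpds (DMSO) pinned, 3 h; LiveBLAzer B/G FRET substrate, 2 h RT.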
A short description of experiment [16]: cAMP Responsive Elements (CRE) small molecule antagonists, cell-based qHTS assay (AID 1963591; active means well fitted inhibition curve with a large enough effect in the signal ratio in the repeat runs, not every such curve was filed as active; the % refers to the signal ratio). In short, it runs like this: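 Beta-lactamase reporter read by FRET substrate (LiveBLAzer B/G) after 2 h at room temperature. CRE-bla HEK293T cells had received compound plus 0.25 uM (final) NKH477 for 3 h at 37 °C.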
The target of experiment [17] is Beta-2 adrenergic receptor (Homo sapiens) (UniProt P07550). Briefly: Adrenergic beta2 receptor (ADRB2) small molecule antagonists, cell-based qHTS assay (AID 1963592). Further: series mostly up to about 92 µM; nearly all actives have a fitted effect of over 50% in size. The essentials: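 Cells (CHO, stable ADRB2 overexpression) incubated 18-20hr at 37C; compounds added from DMSO; agonist mix (1nM isoproterenol, 100uM IBMX, 25uM Ro-20-1724) added; 0.5hr RT; d2-cAMP and anti-cAMP-cryptate added; 1hr RT; 665/615 nm read.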

Experiment [18] has as its target D(2) dopamine receptor (Homo sapiens) (UniProt P14416). Put plainly: Dopamine D2 receptor (DRD2) small molecule agonists, cell-based qHTS assay (AID 1963594). Further: nearly all actives have a fitted effect of over 35% in size. In short, it runs like this: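 HEK293 cells stably expressing human DRD2, pre-treated with PDE inhibitor Ro20-1724 (0.1 mM final) and compound 10 min at room temperature, then stimulated with NKH477 (200nM […]) for 30 min. cAMP read by HTRF (665/620 nm).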

Experiment [19] shares this target. Briefly: Dopamine D2 receptor (DRD2) small molecule antagonists, cell-based qHTS assay (AID 1963595; active means well fitted inhibition curve with a large enough effect in the signal ratio in the repeat runs, with a control signal flat; the % refers to the signal ratio). The essentials:
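HEK293 cells stably expressing DRD2, preincubated with 0.1 mM Ro20-1724 and compounds 10 min, were stimulated with 200 nM NKH477 plus 12 nM quinpirole for 30 min at room temperature; cAMP measured by HTRF (665/620 nm).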

The target of experiment [20] is Beta-2 adrenergic receptor (Homo sapiens) (UniProt P07550). Put plainly: Adrenergic beta2 receptor (ADRB2) small molecule agonists, cell-based qHTS assay (AID 1963593).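 Further: CHO cells stably overexpressing human ADRB2.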 The essentials:
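CHO cells stably over-expressing ADRB2 were plated overnight at 37C, then dosed with compounds plus a stimulation mix containing 100uM IBMX and 25uM Ro-20-1724 for 0.5hr at room temperature. cAMP was measured by HTRF competition, 1hr.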

SMILES strings stand for the structures. Values without a mark were called inactive. Records with an inconclusive call do not appear. Activity calls are given as the source filed them. Unless noted, the call rests on the fitted dose curve.

Beta-2 adrenergic receptor (Homo sapiens), sequence (P07550 whole entry, looked up): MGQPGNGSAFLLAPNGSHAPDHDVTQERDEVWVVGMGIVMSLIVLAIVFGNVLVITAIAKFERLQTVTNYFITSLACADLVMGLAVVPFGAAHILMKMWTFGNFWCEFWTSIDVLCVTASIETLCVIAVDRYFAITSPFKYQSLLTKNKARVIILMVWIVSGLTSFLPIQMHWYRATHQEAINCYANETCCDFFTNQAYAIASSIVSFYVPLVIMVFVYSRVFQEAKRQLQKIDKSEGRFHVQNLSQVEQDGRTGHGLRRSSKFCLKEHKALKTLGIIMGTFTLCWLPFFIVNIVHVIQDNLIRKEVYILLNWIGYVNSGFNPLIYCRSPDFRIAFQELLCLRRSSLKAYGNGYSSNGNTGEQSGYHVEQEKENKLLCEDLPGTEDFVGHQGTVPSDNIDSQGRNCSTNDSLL
Muscarinic acetylcholine receptor M1 (Homo sapiens), sequence (P11229 whole entry, looked up): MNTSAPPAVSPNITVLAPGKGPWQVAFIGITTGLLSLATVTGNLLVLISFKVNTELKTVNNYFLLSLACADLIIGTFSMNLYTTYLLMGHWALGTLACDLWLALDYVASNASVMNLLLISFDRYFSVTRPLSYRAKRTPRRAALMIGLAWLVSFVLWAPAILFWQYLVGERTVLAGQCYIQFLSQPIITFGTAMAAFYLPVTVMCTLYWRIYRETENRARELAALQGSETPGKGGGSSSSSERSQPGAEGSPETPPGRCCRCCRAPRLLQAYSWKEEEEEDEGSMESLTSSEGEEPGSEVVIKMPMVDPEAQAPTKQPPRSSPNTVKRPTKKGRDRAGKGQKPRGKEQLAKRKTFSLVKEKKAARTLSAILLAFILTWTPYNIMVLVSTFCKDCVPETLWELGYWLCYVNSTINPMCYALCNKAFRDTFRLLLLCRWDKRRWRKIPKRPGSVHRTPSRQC
D(2) dopamine receptor (Homo sapiens), sequence (P14416 whole entry, looked up): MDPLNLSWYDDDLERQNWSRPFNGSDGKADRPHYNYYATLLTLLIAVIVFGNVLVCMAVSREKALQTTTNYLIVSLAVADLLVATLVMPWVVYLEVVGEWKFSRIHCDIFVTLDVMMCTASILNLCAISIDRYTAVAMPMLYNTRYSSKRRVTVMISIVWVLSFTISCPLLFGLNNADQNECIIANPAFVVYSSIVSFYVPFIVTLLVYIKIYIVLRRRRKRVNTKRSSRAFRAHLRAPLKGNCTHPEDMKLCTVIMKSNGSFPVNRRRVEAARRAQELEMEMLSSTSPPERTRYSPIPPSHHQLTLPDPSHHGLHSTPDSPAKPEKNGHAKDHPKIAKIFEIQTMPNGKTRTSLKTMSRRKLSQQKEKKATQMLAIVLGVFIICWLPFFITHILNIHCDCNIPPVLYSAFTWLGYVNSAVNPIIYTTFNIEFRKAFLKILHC
Gonadotropin-releasing hormone receptor (Homo sapiens), sequence (P30968 whole entry, looked up): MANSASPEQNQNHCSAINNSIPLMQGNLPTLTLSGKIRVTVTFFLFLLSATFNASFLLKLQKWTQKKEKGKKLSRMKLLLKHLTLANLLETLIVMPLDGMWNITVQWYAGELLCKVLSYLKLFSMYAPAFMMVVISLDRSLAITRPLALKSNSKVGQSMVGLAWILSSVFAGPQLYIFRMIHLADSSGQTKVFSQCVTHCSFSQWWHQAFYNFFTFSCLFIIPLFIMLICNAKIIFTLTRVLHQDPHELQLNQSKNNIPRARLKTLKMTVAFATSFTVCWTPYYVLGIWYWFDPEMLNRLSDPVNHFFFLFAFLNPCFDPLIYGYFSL
5-hydroxytryptamine receptor 2A (Homo sapiens), sequence (P28223 whole entry, looked up): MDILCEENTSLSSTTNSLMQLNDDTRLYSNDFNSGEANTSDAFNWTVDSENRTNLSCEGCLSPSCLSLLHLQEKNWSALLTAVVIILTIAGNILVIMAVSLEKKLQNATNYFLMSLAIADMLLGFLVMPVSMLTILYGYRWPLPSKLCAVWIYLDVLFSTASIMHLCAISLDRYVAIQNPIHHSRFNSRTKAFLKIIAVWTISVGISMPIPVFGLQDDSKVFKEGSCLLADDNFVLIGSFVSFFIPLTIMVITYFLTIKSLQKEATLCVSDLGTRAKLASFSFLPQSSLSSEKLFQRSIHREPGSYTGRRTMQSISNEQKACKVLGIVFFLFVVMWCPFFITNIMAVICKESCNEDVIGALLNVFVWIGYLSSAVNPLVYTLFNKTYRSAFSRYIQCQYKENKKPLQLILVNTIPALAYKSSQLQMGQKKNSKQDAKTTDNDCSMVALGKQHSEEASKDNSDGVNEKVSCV

Regarding `CCCCOC(=O)[C@H](C)O`, the Potency entry in experiment [1], in [2], in experiment [3], in experiment [4], in experiment [5] and in experiment [6] was “inactive” in each case. Further, the Potency entry in [7], in [8], in experiment [9], in [10], in [11] and in experiment [12] was “inactive” each time. The Potency result in experiment [13], in [14], in experiment [15], in experiment [16], in experiment [17] and in experiment [18] was “inactive” each time. Further, the Potency result in experiment [19] is “inactive”.

Take `CC(C)(C)c1n[nH]c(=O)n(N)c1=O`: the Potency entry in experiment [1], in [2], in [3], in experiment [4], in [5] and in [6] was “inactive” throughout. Besides, the Potency result in [7], in experiment [8], in experiment [10], in experiment [11], in experiment [12] and in [13] was “inactive” throughout. Also, the Potency result in experiment [14], in experiment [15], in experiment [16], in [20], in experiment [18] and in experiment [19] was “inactive” in each case.

For `C1=Cc2ccccc2C1`, the Potency result in [1], in experiment [2], in experiment [3], in experiment [4], in experiment [5] and in [6] was “inactive” in each case. Also, the Potency result in [7], in [8], in experiment [9], in [10], in experiment [12] and in [13] was “inactive” in each case. Further, the Potency result in [14], in experiment [15], in [16], in experiment [17], in experiment [18] and in [19] was “inactive” throughout.

For the compound `Cc1cccc(N(C)C(=S)Oc2ccc3ccccc3c2)c1`, the Potency entry in experiment [1], in experiment [3], in experiment [4], in experiment [5], in [6] and in [7] was “inactive” each time. In addition, the Potency result in experiment [8], in experiment [9], in experiment [10], in experiment [15], in experiment [16] and in [17] was “inactive” throughout. Also, the Potency entry in [18] and in experiment [19] was “inactive” in each case. In addition, the Potency in [2] was 21.7 µM (active).

`CC1(C)C(C=C(Cl)Cl)C1C(=O)OCc1cccc(Oc2ccccc2)c1` (stereo unspecified): the Potency entry in experiment [1], in experiment [2], in [3], in [4], in experiment [5] and in experiment [6] was “inactive” throughout. Moreover, the Potency entry in experiment [7], in [8], in [9], in experiment [10], in experiment [11] and in experiment [12] was “inactive” in each case. For the same compound, the Potency result in experiment [13], in experiment [14], in [15], in experiment [16], in experiment [17] and in [18] was “inactive” throughout. Moreover, the Potency result in experiment [19] was “inactive”.

Consider `Nc1nnnn1-c1ccccc1`, for which the Potency result in experiment [1], in [2], in [3], in [4], in experiment [5] and in [6] was “inactive” in each case. For the same compound, the Potency result in [7], in [8], in [9], in experiment [10], in experiment [11] and in experiment [12] was “inactive” each time. For the same compound, the Potency entry in [13], in experiment [14], in [16], in experiment [17], in [20] and in experiment [19] was “inactive” in each case.

In the case of `CCCCOC(=O)C(C)OC(=O)CCC` (stereo unspecified), the Potency entry in experiment [1], in experiment [2], in [3], in experiment [4], in experiment [5] and in experiment [6] was “inactive” each time. For the same compound, the Potency result in experiment [7], in experiment [8], in experiment [9], in experiment [10], in experiment [12] and in experiment [13] was “inactive” each time. Also, the Potency result in experiment [14], in experiment [15], in experiment [16], in [17], in [20] and in experiment [18] was “inactive” in each case. Besides, in experiment [19], the Potency entry is “inactive”.
